# PGE2 EP2 inh = inhibitors of human EP2 prostaglandin E2 receptor; actives 0.52% (n = 260,000); AID 1422; C6 glioma cells expressing human EP2, cAMP TR-FRET; cells stimulated with saturating PGE2; inhibition, % at 25 µM;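 active = percent inhibition above 40 after rounding to a whole number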;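 note: rat C6 glioma host cells with rolipram phosphodiesterase inhibitor present; the protocol text gives 20 µM as final concentration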
# Furin inhibitor = inhibitors of human furin. inhibition, % at 20 µM or 30 µM. actives 0.061% (n = 220,000). purified furin, fluorogenic substrate cleavage. P09958. AID 463115; in the data active = inhibition above about 25%
# Target sequence (P09958 108-714 limits assumed): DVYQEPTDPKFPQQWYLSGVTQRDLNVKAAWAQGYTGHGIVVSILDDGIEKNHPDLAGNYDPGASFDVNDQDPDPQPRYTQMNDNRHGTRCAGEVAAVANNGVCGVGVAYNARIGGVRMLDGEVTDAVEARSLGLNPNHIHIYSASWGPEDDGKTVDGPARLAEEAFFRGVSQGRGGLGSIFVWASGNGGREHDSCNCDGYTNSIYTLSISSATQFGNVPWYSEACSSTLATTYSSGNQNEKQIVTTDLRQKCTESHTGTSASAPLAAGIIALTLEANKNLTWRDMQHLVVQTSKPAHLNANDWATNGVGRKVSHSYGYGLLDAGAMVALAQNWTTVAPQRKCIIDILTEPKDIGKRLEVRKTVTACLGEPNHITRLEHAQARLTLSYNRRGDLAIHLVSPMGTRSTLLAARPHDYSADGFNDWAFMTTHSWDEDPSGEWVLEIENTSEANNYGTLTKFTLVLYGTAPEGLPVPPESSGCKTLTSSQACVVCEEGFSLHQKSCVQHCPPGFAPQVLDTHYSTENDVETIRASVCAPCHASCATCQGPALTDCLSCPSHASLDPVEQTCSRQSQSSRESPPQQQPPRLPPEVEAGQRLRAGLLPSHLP
# m-calpain inh = blocks pig calpain II enzyme activity; purified calpain II, fluorogenic peptide substrate, 30 min; inhibition, % at 16 µM; actives 0.37% (n = 220,000);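 active = inhibition above about 50%, limit read from the data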
# Efa HMGR inh = E. faecalis class II HMG-CoA reductase inhibition | actives 0.41% (n = 190,000) | inhibition, % at 10 µM | purified E. faecalis HMGR, NADPH absorbance 340 nm kinetic;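 active = inhibition above a set limit, the median over all tested compounds plus 3 SD, cut at about 9.5% in these data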;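 note: enzyme runs in reverse so mevalonate oxidation gives rising NADPH absorbance; 0% = complete reaction with DMSO and 100% = background rate lacking mevalonate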
# EP2 modulator = EP2 receptor (human) modulation; P43116; EP2-expressing cells, cAMP HTRF FRET, PGE2 co-stimulation; induction, % at 25 µM; actives 0.83% (n = 260,000); AID 940;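 active = compounds whose cAMP rise, as percent of the full-agonist control response, exceeds 60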;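 note: rat C6 glioma line stably carrying human EP2 under a CMV promoter; the protocol text gives 20 µM as final concentration; 100% = response of wells given 1 µM PGE2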
# EP2 cAMP induct = human EP2 receptor cAMP induction, negative in counter-screens | actives 47% (n = 1,300) | shares compounds with EP2 modulator | AID 1080 | C6 glioma EP2 cells, cAMP HTRF induction; plus low (about EC15) PGE2 agonist | calls only at 20 µM (by protocol);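 active = cAMP induction above 50% in the main assay while under 30% in all four parallel counter assays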;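 note: rat C6 glioma cells stably expressing human EP2 receptor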
# Numbers without * were called inactive; i = inactive; . = not tested or not shown; + = active, no number. A selection: hits, their analogues and other compounds. The true share with any hit is near 1.9%.
SMILES,PGE2 EP2 inh,Furin inhibitor,m-calpain inh,Efa HMGR inh,EP2 modulator,EP2 cAMP induct
CC1Cc2ccccc2N1CC(=O)NC(c1ccccc1)c1ccccc1 (stereo not drawn),10,-3,26,3,72*,+
COc1ccc(OC)c(/C=C/C(=O)N2CCCc3ccccc32)c1,5,-11,4,0,79*,+
Cc1ccccc1NC(=O)CCN1CCCCC1,10,.,.,.,-36,.
N#CC1(Cc2ccccc2Cl)c2ccccc2C=CN1C(=O)c1ccccc1 (stereo not drawn),.,-5,-35,-1,70*,i
CSc1cccc(NC(=O)CSc2ccc(C)cc2)c1,17,-16,5,-1,-16,.
CCSc1nnc(-c2ccc(C)cc2)c2ccccc12,15,-7,20,2,11,.
Cc1c(C(=O)Nc2cccc3cccnc23)oc2ccccc12,8,-12,-116,-5,65*,+
O=C(CN1CCC(c2ccncc2)CC1)Nc1ccc2c(c1)OCO2,7,.,.,.,-86,.
CCOc1cc(-c2noc(-c3ccncc3)n2)cc(Br)c1OC,5,-15,-22,1,50,+
Nc1cccc(OCc2nc(N)nc(N)c2-c2ccc(Cl)cc2)c1,8,.,.,.,56,i
OCCCNc1nc(-c2ccc(Br)cc2)nnc1-c1ccc(Cl)cc1,9,-13,15,-1,95*,+
O=c1c2ccccc2c2ccccc2c(=O)n1Cc1ccco1,4,-2,4,1,84*,i
Brc1cccc(-c2nnc(SCc3ccon3)n2-c2ccccc2)c1,5,-29,6,6,52,i
CC(C)NC(=O)Cn1cc(CN2CCCC(C(=O)N3CCCC3)C2)c2ccccc21 (stereo not drawn),6,.,.,.,-36,.
c1ccc(-c2nnsc2-c2ncc[nH]2)cc1,4,-15,6,1,-27,.
O=c1cc(N2CCCCC2)c(-c2ccccc2)nn1Cc1ccccc1Cl,3,-5,23,-4,70*,+
Cc1ccccc1Cn1c(Cc2ccccc2)nc2ccccc21,7,-18,1,-5,71*,+
Cc1cc(C)n(CCOc2ccc(Cl)cc2Cl)n1,5,-12,19,-3,73*,+
O=C(c1cccs1)N(CC1CCCO1)c1nc(-c2ccccc2)cs1 (stereo not drawn),4,-8,15,-10,58,.
CC(=O)Oc1c2c(c3c(c1CC=C(C)C)O[C@]14C(=C[C@@H]5CC1C(C)(C)OC4(C/C=C(\C)C(=O)O)C5=O)C3=O)OC(C)(CCC=C(C)C)C=C2 (stereo partly drawn),12,.,.,.,51,i
COc1ccc(S(=O)(=O)Nc2cccc(/C=C/C(=O)O)c2)cc1,4,-3,8,-6,26,.
Cc1cc(N2CCN(C(=O)c3ccnc4ccc(Cl)cc34)CC2)nc(C)n1,6,.,.,.,1,.
COc1cccc(OCC(=O)Nc2ccccc2-c2ccccc2)c1,13,-29,9,-3,70*,+
O=C(CSc1ncccc1-c1nc2ccccc2[nH]1)OC1CCCCC1,17,.,.,.,-10,.
CCCN1CCc2c(sc(NC(=S)NC(=O)c3ccccc3)c2C#N)C1,12,-9,-14,-2,-23,.
SMILES,PGE2 EP2 inh,Furin inhibitor,m-calpain inh,Efa HMGR inh,EP2 modulator,EP2 cAMP induct
CN(C)c1nccc(N(Cc2ccccc2)Cc2ccccc2)c1C#N,8,-6,25,-1,68*,+
COC(=O)Cc1cc(=O)n2[nH]c(C)nc2n1,4,-27,-36,-5,18,.
CCC(=O)N(CC)c1nc(-c2cc(OC)ccc2OC)cs1,7,-32,8,0,78*,+
CCn1cc(C(=O)O)c(=O)c2cc(F)c(N3CCN(C(=S)NC(=O)c4ccccc4Cl)CC3)cc21,7,-16,-34,.,45,.
CN(C)c1ncc(S(=O)(=O)c2ccc(Cl)cc2)c(-c2ccccc2)n1,4,-1,56*,-2,80*,+
Clc1ccc(-c2nc3ccccn3c2CN2CCCCC2)cc1,-1,-19,25,-11,66*,i
Cc1ccccc1Cn1c(-c2cncs2)nc2ccccc21,16,-20,3,3,68*,i
CC(C)c1cc(=O)oc2c3c4c(cc12)CCCN4CCC3,3,-40,-360,5,54,+
CC(=O)c1nn(-c2ccc(Br)cc2)cc1C(=O)c1ccccc1,1,-10,31,3,26,.
CC1(C)CC(n2c(=S)[nH]c3ccccc3c2=O)CCO1 (stereo not drawn),.,-15,-6,-5,-17,.
